Measurements reported in PubChem BioAssay (NCI).
About 83,000 compounds went through this panel and 20% of them were active in at least one assay; those are over-represented in the sample as a whole.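 Cells were grown in 96-well plates and exposed to the test compound at a single concentration for 48 hours; results are reported as percent growth, with values below 10 considered active.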 Unmarked numbers belong to inactive results. Activity calls are given as the source filed them.

Experiments:
Experiment in all cases: NCI-60 one-dose screen, 48 h (100 = growth as untreated, 0 = no growth, -100 = all killed)
Details in all cases: 10 µM unless noted
[1] = test system: NCI-H23 lung
[2] = test system: NCI-H226 lung
[3] = test system: NCI-H322M lung
[4] = test system: HOP-62 NSCLC
[5] = test system: NCI-H460 lung
[6] = test system: HOP-92 NSCLC
[7] = test system: NCI-H522 lung
[8] = test system: A549/ATCC NSCLC
[9] = test system: 786-0 renal
[10] = test system: COLO 205 colon
[11] = test system: DU-145 prostate
[12] = test system: K-562 leukemia
[13] = test system: MALME-3M melanoma
[14] = test system: MDA-MB-231 breast
[15] = test system: RXF 393 renal
[16] = test system: SF-268 CNS
[17] = test system: SF-295 CNS
[18] = test system: SF-539 CNS
[19] = test system: UACC-257 melanoma
[20] = test system: M14 melanoma

Row | Compound | growth [1] | growth [2] | growth [3] | growth [4] | growth [5] | growth [6] | growth [7] | growth [8] | growth [9] | growth [10] | growth [11] | growth [12] | growth [13] | growth [14] | growth [15] | growth [16] | growth [17] | growth [18] | growth [19] | growth [20]
1 | CCNCCNc1cc(C2CCCCC2)c(C#N)c2nc3ccccc3n12 | 44.7% | 15.3% | -3.13% (active) | 16.1% | -23.4% (active) | -24.5% (active) | -9.52% (active) | 3.05% (active) | 4.62% (active) | -52.8% (active) | 32.6% | -38.8% (active) | -72.4% (active) | -48.7% (active) | -81.1% (active) | 22.3% | -53.5% (active) | -88.8% (active) | -67.2% (active) | -66% (active)
2 | COc1ccc(\C=N/N=C(N)/C(N)=N\N=C/c2ccc(OC)cc2)cc1 | 95.6% | 96.1% | 123% | 97.8% | 108% | 92.5% | 87.5% | 113% | 123% | 107% | 113% | 99.9% | 106% | 107% | 96.9% | 100% | 97.3% | 92.7% | 121% | 111%
3 | Nc1nc2ccccc2c2c(=O)c3cccc(Cl)c3sc12 | 80.3% | 94.4% | 89.1% | 81.8% | 61.5% | 101% | 93.3% | 76.8% | 96.2% | 57.2% | 94.7% | 91.7% | 101% | 78.9% | 106% | 102% | 97.9% | 88.4% | 104% | 96.9%
4 | O=S(=O)(Nc1ccc(F)cc1F)c1ccc(-c2cnc(C3CC3)o2)cc1 | 38% | 64.3% | 47.4% | 39.7% | 16.3% | 44.4% | 13.4% | 41.5% | 44% | 16.2% | 40.7% | 18.2% | 34.8% | 53% | -1.92% (active) | 44.6% | 30.7% | 1.19% (active) | 64% | 4.25% (active)
5 | O=C1/C(=C\c2ccc3nccnc3c2)SC(=S)N1CCc1ccc(O)cc1 | 98.2% | 96% | 103% | 108% | 102% | -3.77% (active) | 65.9% | 101% | 60.6% | 119% | 59.6% | 96.9% | 75.7% | 88.7% | 93% | 90.8% | 105% | 82.2% | 81.9% | 85.5%
6 | CSc1oc(C)nc1[P+](c1ccccc1)(c1ccccc1)c1ccccc1 | 30% | 67.6% | 99% | 87.6% | 37.3% | 59.9% | 56.5% | 61.8% | 89.3% | 7.5% (active) | 57.6% | 31% | 76.1% | 65.4% | 75.9% | 54.8% | 78.3% | 79.6% | 20.5% | 74.9%
7 | COC(=O)c1nc(-c2ccccc2)oc1S(=O)(=O)Cc1ccccc1 | 96.8% | 96.1% | 98.1% | 99.2% | 107% | 87.2% | 38.1% | 96.5% | 71.4% | -43% (active) | 109% | 2.87% (active) | -78.7% (active) | 85.2% | 96.8% | 93.1% | 103% | 100% | 85.1% | 48%
8 | CNc1nnc2n(-c3ccccc3)c(=O)c3cnn(-c4ccccc4)c3n12 | 95.8% | 93.6% | 100% | 64.7% | 106% | 78.3% | 41.8% | 64.4% | 74.7% | 84.7% | 102% | 85.7% | 131% | 103% | 98.2% | 96.1% | 78.8% | 83.5% | 95.7% | 79.1%
9 | CCCCNC(=O)Oc1ccc(/C(=C(/C)Cc2ccc(OC)cc2)c2ccc(OCCN(CC)CC)cc2)cc1 | 97% | 101% | 84.9% | 91.5% | 53.3% | 52.6% | 85.3% | 61.2% | 69% | 46.8% | 91.7% | 3.84% (active) | 88.1% | 88.8% | 81.7% | 86.2% | 86.6% | 77.8% | 90.7% | 52.1%
10 | Nc1ncnc2c1C(c1ccccc1)c1ccc3ccccc3c1O2 (stereo not given) | 77.5% | 77.6% | 88% | 68.5% | 103% | 45.1% | 53.8% | 86% | 89.7% | 92.8% | 99.8% | 70% | 110% | 89.1% | 104% | 84.7% | 88% | 90.7% | 79.7% | 95.8%
11 | O=S(=O)(Nc1ccc(Cl)c(C(F)(F)F)c1)c1ccc(-c2cnc(C3CC3)o2)cc1 | 20.4% | 46.7% | 44.4% | 12.2% | 7.09% (active) | -18.5% (active) | -1.8% (active) | 8.92% (active) | 25.9% | 2.71% (active) | 15.5% | 5.12% (active) | 28.7% | 15.6% | 8.55% (active) | 13.7% | 22.2% | -35.8% (active) | -0.635% (active) | 10.9%
12 | Cc1[nH]c(=O)[nH]c(=O)c1Br | 97.9% | 108% | 120% | 104% | 105% | 102% | 111% | 98.2% | 107% | 112% | 125% | 98.3% | 119% | 99.3% | 115% | 95.2% | 98.4% | 114% | 88.1% | 107%
13 | NC(Cc1ccc(O)c([N+](=O)[O-])c1)C(=O)O (stereo not given) | 98.5% | 101% | 107% | 105% | 113% | 67.4% | 94.7% | 100% | 99.2% | 122% | 106% | 101% | 109% | 113% | 108% | 99.8% | 117% | 100% | 99.8% | 101%
14 | CCn1cc(C(=O)O)c(=O)c2cc(F)c(N3CCN(CC(=O)Nc4ccc(S(=O)(=O)Nc5nccc(C)n5)cc4)C(C)C3)c(F)c21 (stereo not given) | 103% | 97.1% | 104% | 103% | 104% | 119% | 105% | 111% | 112% | 118% | 105% | 105% | 111% | 100% | 99% | 98.3% | 104% | 99.2% | 114% | 103%
15 | Cc1ccc(Nc2cc(N)nc(N)n2)cc1Cl | 87.6% | 93.3% | 99.8% | 87.3% | 103% | 83.9% | 87% | 83.1% | 87.9% | 107% | 94% | 74.4% | 97.7% | 102% | 97.5% | 88.7% | 92.3% | 96.7% | 93.6% | 93.5%
